# In PubChem BioAssay (Tox21):
# Unmarked numbers belong to inactive results. Results filed as inconclusive are left out. Where a call stands in place of a potency, no number is given. The source made the active and inactive calls. Unless noted, calls follow the shape of the dose curve; as a rule, active = well fitted curve in the direction sought with a large enough effect in the repeat runs; inconclusive = weak or mixed curves; inactive = no such curve, though single readings can be large; an effect the other way counts as inactive or inconclusive.
# What was measured:
# [1] = qHTS assay for small molecules that induce genotoxicity in human embryonic kidney cells expressing luciferase-tagged ATAD5 (AID 651632); also: nearly all actives have a fitted effect of over 15% in size
# Procedure, shortened: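 Luminescent reporter readout, HEK293T ATAD5-luc line: 16 hr drug exposure (37C, 5% CO2) followed by Amplite, 30 min RT.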
# [2] = qHTS assay for small molecule agonists of the p53 signaling pathway - cell viability (AID 651633; calls by dose curve; also: nearly all actives have a fitted effect of over 30% in size; also: potency is read from the fitted curve at half-maximal effect)
# Procedure, shortened: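 p53RE-bla cells were treated with compound for 16 hours at 37 C. Cytotoxicity was then measured as CellTiter-Glo luminescence after 30 min at room temperature.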
# [3] = qHTS assay for small molecules that induce genotoxicity in human embryonic kidney cells expressing luciferase-tagged ATAD5 - cell viability (AID 651634; calls by dose curve; also: nearly all actives have a fitted effect of over 25% in size; also: potency is read from the fitted curve at half-maximal effect)
# Procedure, shortened: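 Viability read: CellTiter-Fluor fluorescence, 30 min at 37C. Cells: HEK293T, luciferase-tagged ATAD5. Exposure: 15.5 hr, 37C, 5% CO2, compound or DMSO vehicle.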
# [4] = qHTS assay for small molecule disruptors of the mitochondrial membrane potential - cell viability (AID 720634; calls by dose curve;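 also: human HepG2 liver cancer cells; series mostly up to about 83 µM; nearly all actives have a fitted effect of over 20% in size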)
# Procedure, shortened: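 HepG2, 1 hr compound, 37 C. ATP luminescence via CellTiter-Glo, 30 min RT, same well as m-MPI.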
# [5] = qHTS assay to test for compound auto fluorescence at 590 nm (red) in HepG2 cells (AID 720674)
# Procedure, shortened: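 Seeding: 2,000 HepG2 cells/well, MEM/10% FBS, overnight 37 C. Dosing: compound vs DMSO. Incubation: 1 hr, 37 C, 5% CO2. Read: fluorescence 540 ex/590 em, Rose Bengal sodium as red reference.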
# [6] = qHTS assay to test for compound auto fluorescence at 460 nm (blue) in HEK293 cells (AID 720678)
# Procedure, shortened: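 Blue-channel (Ex/Em 405/460 nm) intensity measured in HEK293 cultures after overnight compound exposure at 37C; signal expressed relative to triamterene. Cells plated 2,000 per well in 10% dialyzed FBS medium and allowed 4-5 hr to attach.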
# [7] = qHTS assay to test for compound auto fluorescence at 590 nm (red) in HEK293 cells (AID 720679)
# Procedure, shortened: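 Red-channel autofluorescence (Ex/Em 540/590 nm; Rose Bengal sodium reference) was measured after overnight 37C, 5% CO2 exposure of attached HEK293 cells, 2,000 per well in medium with 10% dialyzed FBS.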
# [8] = qHTS assay to test for compound auto fluorescence at 535 nm (green) in HEK293 cells (AID 720680)
# [9] = qHTS assay to test for compound auto fluorescence at 460 nm (blue) in HEK293 cell free culture (AID 720681)
# Procedure, shortened: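 Compounds were added to cell-free DMEM with 10% FBS and fluorescence read directly. The blue channel used 405 nm excitation and 460 nm emission, with triamterene as the reference fluorophore.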
# [10] = qHTS assay to test for compound auto fluorescence at 535 nm (green) in HEK293 cell free culture (AID 720682)
# Procedure, shortened: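 Steps: dispense DMEM/10% FBS into empty wells; pin in compound or DMSO; measure fluorescence at 485/535 nm. Values are fluorescein equivalents.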
# [11] = qHTS assay to test for compound auto fluorescence at 590 nm (red) in HEK293 cell free culture (AID 720683)
# Procedure, shortened: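 Cell-free wells of DMEM with 10% FBS received compound, and intrinsic fluorescence was read at excitation/emission 540/590 nm. Values expressed as equivalence to Rose Bengal sodium.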
# [12] = qHTS assay to identify small molecule antagonists of the glucocorticoid receptor (GR) signaling pathway - cell viability counter screen (AID 720693); also: nearly all actives have a fitted effect of over 55% in size; also: potency is read from the fitted curve at half-maximal effect
# [13] = qHTS assay for identifying genotoxic compounds that show differential cytotoxicity against isogenic chicken DT40 cell lines with known DNA damage response pathways - Rad54/Ku70 mutant cell line (AID 743015); also: nearly all actives have a fitted effect of over 60% in size; also: potency is read from the fitted curve at half-maximal effect
# Aromatase (Homo sapiens) = Aromatase (Homo sapiens) (UniProt P11511); assay: qHTS assay to identify aromatase inhibitors (AID 743083); also: nearly all actives have a fitted effect of over 55% in size; also: potency is read from the fitted curve at half-maximal effect
# [14] = qHTS assay to identify aromatase inhibitors - cell viability counter screen (AID 743084);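 also: cells stimulated with testosterone during compound exposure; nearly all actives have a fitted effect of over 55% in size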; also: potency is read from the fitted curve at half-maximal effect
# [15] = qHTS assay to identify small molecule that activate the aryl hydrocarbon receptor (AhR) signaling pathway - cell viability counter screen (AID 743086);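 also: HepG2 liver cells carrying the AhR DRE luciferase reporter; series mostly up to about 70 µM; nearly all actives have a fitted effect of over 45% in size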
# Procedure, shortened: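 HepG2-AhR-luc (HG2L7.5c1) cells, 4000/well, treated 24 h at 37 C with compound; viability measured as CellTiter-Fluor fluorescence after 30 min in the same wells as the luciferase read.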
# [16] = qHTS assay to identify small molecule antagonists of the estrogen receptor alpha (ER-alpha) signaling pathway - cell viability counter screen (AID 743074; calls by dose curve;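 also: HEK293 cells carrying ER-alpha-UAS-bla reporter stimulated with 17beta-estradiol; nearly all actives have a fitted effect of over 45% in size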)
# [17] = qHTS assay to identify small molecule phospholipidosis (PLD) inducers (AID 1259344; active = well fitted curve in the direction sought with a large enough effect; an effect the other way counts as inactive or inconclusive)
# Procedure, shortened: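 HepG2 cells, 900/well, treated with compound plus LipidTOX Red for 24 h at 37 C; amiodarone positive and DMSO negative controls. Fixed with paraformaldehyde/Hoechst, then high-content imaging scored LipidTOX pit count and integrated intensity per well and per cell.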
# [18] = target: Aryl hydrocarbon receptor (Homo sapiens) (UniProt P35869); assay: qHTS assay to identify small molecule that activate the aryl hydrocarbon receptor (AhR) signaling pathway (AID 743085); also: nearly all actives have a fitted effect of over 15% in size; also: potency is read from the fitted curve at half-maximal effect
# Procedure, shortened: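 Steps: seed HepG2-AhR-luc cells; allow 5 h at 37C; pin-transfer test compound or vehicle; incubate 24 h at 37C; add viability dye (30 min, 37C) and read fluorescence; add luciferase substrate (30 min, RT) and read luminescence.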
# [19] = target: Acetylcholinesterase (Homo sapiens) (UniProt P22303); assay: Acetylcholinesterase (AChE) small molecule antagonists: colormetric cell-based qHTS assay (AID 1347395; calls by dose curve; also: nearly all actives have a fitted effect of over 30% in size)
# Procedure, shortened: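 Endogenous AChE of human neuroblastoma SH-SY5Y cells was measured with an Ellman-type DTNB/acetylthiocholine mix. Compound pretreatment lasted 30 min at 37 C; substrate reaction ran 90 min at 37 C.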
# Sequence of Acetylcholinesterase (Homo sapiens) (P22303 whole entry, looked up): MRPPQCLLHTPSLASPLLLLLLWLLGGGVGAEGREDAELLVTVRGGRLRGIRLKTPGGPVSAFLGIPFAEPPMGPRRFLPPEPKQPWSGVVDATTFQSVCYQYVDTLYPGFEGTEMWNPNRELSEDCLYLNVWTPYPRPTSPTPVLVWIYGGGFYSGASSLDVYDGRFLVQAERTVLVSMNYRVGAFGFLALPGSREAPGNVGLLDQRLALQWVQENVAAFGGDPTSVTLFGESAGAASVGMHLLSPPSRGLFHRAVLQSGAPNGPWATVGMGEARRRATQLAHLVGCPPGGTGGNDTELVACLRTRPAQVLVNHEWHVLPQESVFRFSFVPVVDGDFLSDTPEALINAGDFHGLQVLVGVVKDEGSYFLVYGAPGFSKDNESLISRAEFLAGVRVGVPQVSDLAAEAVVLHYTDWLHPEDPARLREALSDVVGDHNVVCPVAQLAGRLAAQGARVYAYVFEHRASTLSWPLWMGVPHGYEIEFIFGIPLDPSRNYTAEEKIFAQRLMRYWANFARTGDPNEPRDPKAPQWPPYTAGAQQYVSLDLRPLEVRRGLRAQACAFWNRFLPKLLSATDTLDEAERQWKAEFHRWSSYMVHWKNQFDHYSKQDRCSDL
# Sequence of Aryl hydrocarbon receptor (Homo sapiens) (P35869 whole entry, looked up): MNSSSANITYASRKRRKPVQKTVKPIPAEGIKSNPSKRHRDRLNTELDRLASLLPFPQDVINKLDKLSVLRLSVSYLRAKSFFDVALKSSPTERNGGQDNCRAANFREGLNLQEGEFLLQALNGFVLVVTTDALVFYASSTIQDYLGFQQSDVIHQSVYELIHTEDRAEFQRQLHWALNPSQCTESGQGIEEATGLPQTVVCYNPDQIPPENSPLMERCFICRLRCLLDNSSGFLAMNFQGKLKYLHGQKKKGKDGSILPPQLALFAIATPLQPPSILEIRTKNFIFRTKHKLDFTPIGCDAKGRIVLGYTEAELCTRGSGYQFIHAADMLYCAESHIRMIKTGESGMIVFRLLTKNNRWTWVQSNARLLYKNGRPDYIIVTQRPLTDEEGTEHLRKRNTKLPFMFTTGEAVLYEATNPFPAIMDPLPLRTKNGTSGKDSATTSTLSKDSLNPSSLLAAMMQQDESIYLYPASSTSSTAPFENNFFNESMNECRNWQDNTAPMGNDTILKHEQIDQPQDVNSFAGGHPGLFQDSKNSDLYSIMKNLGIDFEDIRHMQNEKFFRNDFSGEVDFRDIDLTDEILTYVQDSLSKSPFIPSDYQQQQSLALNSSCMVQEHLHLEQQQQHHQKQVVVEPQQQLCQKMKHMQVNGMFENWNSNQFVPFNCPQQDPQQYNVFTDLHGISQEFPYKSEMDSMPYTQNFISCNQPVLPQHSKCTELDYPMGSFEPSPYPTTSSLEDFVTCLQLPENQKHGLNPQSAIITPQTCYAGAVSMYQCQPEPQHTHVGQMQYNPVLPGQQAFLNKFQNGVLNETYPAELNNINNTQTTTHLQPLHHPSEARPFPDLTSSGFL
# Sequence of Aromatase (Homo sapiens) (P11511 whole entry, looked up): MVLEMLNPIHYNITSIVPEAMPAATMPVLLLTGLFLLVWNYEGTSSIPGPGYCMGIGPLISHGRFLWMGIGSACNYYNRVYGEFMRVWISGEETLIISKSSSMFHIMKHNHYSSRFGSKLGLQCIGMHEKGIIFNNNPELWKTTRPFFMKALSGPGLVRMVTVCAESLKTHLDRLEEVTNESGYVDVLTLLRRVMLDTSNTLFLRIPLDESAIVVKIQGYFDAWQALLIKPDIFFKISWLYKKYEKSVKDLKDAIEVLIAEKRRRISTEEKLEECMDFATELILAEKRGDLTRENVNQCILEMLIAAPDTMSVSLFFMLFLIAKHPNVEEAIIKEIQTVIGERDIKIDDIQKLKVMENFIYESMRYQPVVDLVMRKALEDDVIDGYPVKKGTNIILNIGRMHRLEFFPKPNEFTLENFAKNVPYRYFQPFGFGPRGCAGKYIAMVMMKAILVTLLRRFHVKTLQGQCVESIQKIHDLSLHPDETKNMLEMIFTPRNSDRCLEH
SMILES,Potency [1],Potency [2],Potency [3],Potency [4],outcome [5],Potency [6],outcome [7],Potency [8],Potency [9],Potency [10],outcome [11],Potency [12],Potency [13],Potency (Aromatase (Homo sapiens)),Potency [14],Potency [15],Potency [16],Potency [17],Potency [18],Potency [19]
CC(=O)O[C@H]1C[C@H](O[C@H]2[C@@H](O)C[C@H](O[C@H]3[C@@H](O)C[C@H](O[C@H]4CC[C@@]5(C)[C@H](CC[C@@H]6[C@@H]5C[C@@H](O)[C@]5(C)[C@@H](C7=CC(=O)OC7)CC[C@]65O)C4)O[C@@H]3C)O[C@@H]2C)O[C@H](C)[C@H]1O[C@@H]1O[C@H](CO)[C@@H](O)[C@H](O)[C@H]1O,inactive,0.133 µM (active),0.168 µM (active),inactive,inactive,inactive,inactive,inactive,inactive,inactive,inactive,0.674 µM (active),0.668 µM (active),inactive,inactive,inactive,,,,
C[C@@H]1[C@H](O)[C@@H](C)/C=C/C=C/CC/C=C/C=C/C=C/C=C/[C@H](O[C@H]2O[C@@H](C)[C@H](O)[C@@H](N)[C@H]2O)CC2O[C@](O)(C[C@@H](O)[C@H](O)CC[C@@H](O)C[C@@H](O)C[C@@H](O)CC(=O)O[C@H]1C)C[C@H](O)[C@H]2C(=O)O,inactive,inactive,inactive,inactive,inactive,inactive,inactive,inactive,inactive,inactive,,inactive,inactive,inactive,inactive,inactive,inactive,inactive,,
C[C@H]1[C@H]2Cc3ccc(O)cc3[C@]1(C)CCN2CCc1ccccc1,inactive,inactive,inactive,inactive,inactive,inactive,inactive,inactive,inactive,inactive,inactive,inactive,17.1 µM (active),inactive,inactive,,inactive,inactive,12.1 µM (active),
COc1cc2c(cc1OC)[C@@H]1CC(=O)[C@@H](CC(C)C)CN1CC2,,,,,,,,,,,,,,inactive,,,,,inactive,inactive
c1ccc(-c2ccccc2-c2ccccc2)cc1,,,,,,,,,,,,,,,,,,,,inactive
CC1(C)C(C=C(Cl)Cl)C1C(=O)OCc1cccc(Oc2ccccc2)c1 (centres undefined),,,,,,,,,,,,,,inactive,,,,,inactive,inactive
C[C@]12C[C@H]3S[C@H]3C[C@@H]1CC[C@@H]1[C@@H]2CC[C@]2(C)[C@@H](O)CC[C@@H]12,inactive,inactive,inactive,inactive,inactive,inactive,inactive,,inactive,inactive,inactive,inactive,,inactive,inactive,inactive,inactive,,,
CCN(CC)CCO[C@H]1CC[C@@]2(C)C(=CC[C@@H]3[C@@H]2CC[C@]2(C)C(=O)CC[C@@H]32)C1,inactive,inactive,inactive,inactive,inactive,inactive,inactive,inactive,inactive,inactive,,inactive,1.33 µM (active),inactive,inactive,inactive,,,inactive,
CN1[C@@H]2CC[C@H]1CC(OC(=O)C(CO)c1ccccc1)C2 (some centres undefined),,,,,,,,,,,,,,inactive,,,,,,
C[C@@H]1[C@H]2Cc3ccc(O)cc3[C@]1(C)CCN2C,inactive,inactive,inactive,inactive,inactive,inactive,inactive,,inactive,inactive,inactive,inactive,,,inactive,inactive,inactive,inactive,inactive,
O=c1c2ccccc2[se]n1-c1ccccc1,inactive,,,,inactive,inactive,inactive,inactive,inactive,inactive,inactive,inactive,6.68 µM (active),29.8 µM (active),26.6 µM (active),,,inactive,,
